Drawing on PubChem BioAssay AID602261 (Sanford-Burnham Center for Chemical Genomics, 2012), this text covers inhibition for 88 compounds.

Out of some 360,000 compounds screened, about 2,400 (0.67%) were called active. This is one part of a sample in which actives are shown more often than they occur. Values without a mark were called inactive.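 Rule for the calls: active = compounds whose normalised, plate-corrected inhibition of enzyme fluorescence in the single-dose primary screen is 50% or more; inactive = the rest.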

This test deals with Fatty acid synthase (Homo sapiens) (UniProt P49327). Nature of the test: FAS thioesterase domain inhibitors, primary screen, biochemical, fluorescence intensity, uHTS (AID 602261).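 Note: 0% = DMSO with enzyme and 100% = substrate without enzyme.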 The settings on record: recombinant FAS-TE, OMFH fluorogenic substrate, fluorescence endpoint; at 15 µM; hits give high values.
Fatty acid synthase (Homo sapiens), sequence (P49327 whole entry, looked up, the tested form may be a part): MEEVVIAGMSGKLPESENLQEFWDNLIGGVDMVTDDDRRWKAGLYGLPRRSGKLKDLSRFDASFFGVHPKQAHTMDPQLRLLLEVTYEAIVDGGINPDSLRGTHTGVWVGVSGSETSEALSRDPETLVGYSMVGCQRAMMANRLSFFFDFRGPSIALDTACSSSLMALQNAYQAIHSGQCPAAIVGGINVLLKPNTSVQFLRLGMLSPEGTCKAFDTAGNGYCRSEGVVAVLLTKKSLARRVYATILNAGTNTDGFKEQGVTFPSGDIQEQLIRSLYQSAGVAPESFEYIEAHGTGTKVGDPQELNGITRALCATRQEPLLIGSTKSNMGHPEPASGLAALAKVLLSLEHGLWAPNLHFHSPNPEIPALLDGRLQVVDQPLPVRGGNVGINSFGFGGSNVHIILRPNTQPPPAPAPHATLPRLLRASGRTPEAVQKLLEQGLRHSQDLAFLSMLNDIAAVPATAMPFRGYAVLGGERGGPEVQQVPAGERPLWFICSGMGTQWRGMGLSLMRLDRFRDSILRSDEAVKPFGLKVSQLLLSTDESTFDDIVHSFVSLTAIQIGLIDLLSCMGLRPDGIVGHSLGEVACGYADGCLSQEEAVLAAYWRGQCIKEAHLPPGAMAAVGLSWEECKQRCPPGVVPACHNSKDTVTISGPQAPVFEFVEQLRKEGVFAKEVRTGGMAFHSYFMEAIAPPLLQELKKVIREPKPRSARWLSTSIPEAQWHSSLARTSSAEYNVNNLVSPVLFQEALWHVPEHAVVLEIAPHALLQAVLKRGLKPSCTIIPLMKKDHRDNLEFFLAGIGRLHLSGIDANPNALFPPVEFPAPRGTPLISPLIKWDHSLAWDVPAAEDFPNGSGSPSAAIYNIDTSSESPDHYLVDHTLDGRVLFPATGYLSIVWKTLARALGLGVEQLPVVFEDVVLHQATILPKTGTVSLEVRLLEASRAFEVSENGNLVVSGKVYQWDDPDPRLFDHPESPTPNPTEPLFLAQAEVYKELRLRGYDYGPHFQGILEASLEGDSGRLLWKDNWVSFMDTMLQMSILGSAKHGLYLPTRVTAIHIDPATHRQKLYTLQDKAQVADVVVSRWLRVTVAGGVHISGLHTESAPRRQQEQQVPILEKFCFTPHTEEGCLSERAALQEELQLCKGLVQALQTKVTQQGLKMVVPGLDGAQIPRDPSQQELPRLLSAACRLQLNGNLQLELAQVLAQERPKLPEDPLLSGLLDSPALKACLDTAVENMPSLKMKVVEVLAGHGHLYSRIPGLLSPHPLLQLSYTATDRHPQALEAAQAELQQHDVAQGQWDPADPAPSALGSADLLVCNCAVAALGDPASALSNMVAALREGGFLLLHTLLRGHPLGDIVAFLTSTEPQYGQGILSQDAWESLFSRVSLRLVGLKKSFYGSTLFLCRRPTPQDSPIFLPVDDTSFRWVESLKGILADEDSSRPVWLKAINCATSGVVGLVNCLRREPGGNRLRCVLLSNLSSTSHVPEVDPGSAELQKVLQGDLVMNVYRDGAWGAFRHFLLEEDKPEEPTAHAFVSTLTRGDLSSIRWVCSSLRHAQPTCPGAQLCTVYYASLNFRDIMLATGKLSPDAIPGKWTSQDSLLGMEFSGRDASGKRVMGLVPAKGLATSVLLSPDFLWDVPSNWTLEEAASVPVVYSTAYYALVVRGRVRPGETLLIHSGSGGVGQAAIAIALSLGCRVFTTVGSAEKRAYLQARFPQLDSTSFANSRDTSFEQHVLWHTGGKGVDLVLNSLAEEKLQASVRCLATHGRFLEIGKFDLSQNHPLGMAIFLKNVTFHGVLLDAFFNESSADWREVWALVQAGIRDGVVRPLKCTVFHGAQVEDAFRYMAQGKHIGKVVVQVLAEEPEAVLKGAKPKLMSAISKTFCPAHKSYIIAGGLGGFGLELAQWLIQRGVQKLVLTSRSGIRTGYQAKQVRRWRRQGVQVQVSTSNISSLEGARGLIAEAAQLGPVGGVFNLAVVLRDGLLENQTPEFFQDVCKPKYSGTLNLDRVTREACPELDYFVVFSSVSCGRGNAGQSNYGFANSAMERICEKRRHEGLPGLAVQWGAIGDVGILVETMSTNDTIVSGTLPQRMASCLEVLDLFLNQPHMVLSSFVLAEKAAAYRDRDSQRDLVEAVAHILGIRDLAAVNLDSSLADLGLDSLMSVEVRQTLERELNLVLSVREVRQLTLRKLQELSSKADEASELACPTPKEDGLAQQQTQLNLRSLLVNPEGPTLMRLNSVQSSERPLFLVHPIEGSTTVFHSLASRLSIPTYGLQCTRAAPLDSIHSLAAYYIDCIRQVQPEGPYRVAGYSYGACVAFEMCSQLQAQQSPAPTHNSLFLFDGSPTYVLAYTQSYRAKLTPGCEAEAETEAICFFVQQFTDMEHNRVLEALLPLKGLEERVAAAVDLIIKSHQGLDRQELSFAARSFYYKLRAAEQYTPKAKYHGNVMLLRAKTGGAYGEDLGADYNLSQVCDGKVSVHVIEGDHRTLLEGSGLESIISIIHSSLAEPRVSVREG
Turning to `CC(C)c1ccc(C(=O)OC2CCOC2=O)cc1` (stereo not drawn), the inhibition was -2.3%.
On to `CCOc1ccccc1NC(=O)C12CC3CC(C1)CC(c1ccc(C)cc1)(C3)C2`, for which the inhibition is 33.7%.
Then `COc1cccc(-c2noc(C3CCCN(C(=O)c4ccc(F)cc4)C3)n2)c1` (stereo not drawn), with -3.3%; and `COC(=O)CCCCC1=CCC2C(=O)C=C(O)C2C1` (stereo not drawn), with -0.8%.
Regarding `COCCNc1nc2nonc2nc1N1CCCC1c1nccs1` (stereo not drawn), the inhibition is -8.3%.
To `O=C(CN1CCC(NC(=O)Nc2ccccc2)CC1)Nc1cccc([N+](=O)[O-])c1` belongs 1.8%; to `COCCn1c(CN2CCC(Cc3ccccc3)CC2)nc2c1c(=O)n(C)c(=O)n2C`, 53.4% (active).
Then `COC(=O)c1sc2[nH]c(=S)n(N)c(=O)c2c1C`, with -6.3%.
To `CC(C)=CCc1ccc(O)c(=O)cc1C(C)C` belongs -0.3%.
Take `CC1(C(=O)NS(=O)(=O)c2ccc(C#N)cc2)CCN1C(=O)CC1CCCC1` (stereo not drawn): the inhibition is 4.2%.
To `Cc1ccc(S(=O)(=O)N2C[C@@H](C)[C@]3(C2)[C@H](O)[C@H](OC(=O)NCc2ccccc2)C[C@H]2C(=O)N(c4ccccc4)C(=O)[C@H]23)cc1` belongs 18.7%; to `COc1ccc(CNC(=O)CN2CCC(n3nnc4cc(F)ccc43)CC2)cc1`, 1.6%.
With `COc1cc(/C=C/C(=O)Nc2ccc(OC)c(S(=O)(=O)N3CCOCC3)c2)ccc1OCC#N`, the inhibition is -0.4%.
To `CC1(C)CC(=O)C(C2=NC(C)(C)Cc3ccccc32)=C(O)C1` belongs -7%; to `CC(C)(C)N1C(=O)[C@H]2[C@@H](c3ccc(Br)cc3)N3C(=O)N(c4cccc(Cl)c4)C(=O)[C@@]3(C)[C@H]2C1=O`, 31.7%; to `COc1ccc(NS(=O)(=O)c2ccc(N3CCOCC3)c(NC(=O)/C=C/C(=O)O)c2)cc1`, -5.8%.
Take `Cc1cc(Cl)ccc1OCCCC(=O)Nc1cccc(-n2cnnn2)c1`: the inhibition was 30.3%.
To `CSCCC(NC(=O)COc1ccccc1)C(=O)OCCOc1ccc(Br)cc1` (stereo not drawn) belongs 21.8%; to `COc1ccc(-c2csc3nc(-c4ccccc4F)oc(=O)c23)cc1OC`, 65.3% (active).
Then `COc1cccc(NC(=O)C2c3cc(OC)c(OC)cc3C(=O)N(C)C2c2cccnc2)c1` (stereo not drawn), with -9.1%; and `Cc1ccc(S(=O)(=O)N2CCN(C)CC2)cc1C(=O)NC1CCCCC1`, with -7%.
To `CCc1ccccc1OCC(=O)Nc1nnc(C2CC2)s1` belongs -9.2%; to `COC(=O)c1cc(C(=O)NC(C)C2CC3CCC2C3)cc([N+](=O)[O-])c1` (stereo not drawn), 50.5% (active).
For `COC1C(CO)OC(n2cnc3c(=S)nc(N)[nH]c32)C1O` (stereo not drawn), the inhibition is -3.8%.
Then `CC[C@]12c3[nH]c4ccc(Cl)cc4c3CCN1C(=O)[C@@H](CC(=O)NCCCOC)C[C@@H]2C(=O)N1CCN(C(=O)C2CC2)CC1`, with -5.2%.
To `CSCCC(NC(=O)c1cc([N+](=O)[O-])cc([N+](=O)[O-])c1)c1nc2ccccc2[nH]1` (stereo not drawn) belongs 32.8%; to `COc1ccc2nc(Nc3nc4cc5c(cc4s3)OCCO5)sc2c1`, 66.6% (active).
Then `CC(C=Cc1ccccc1)=NNS(=O)(=O)c1ccc([N+](=O)[O-])cc1`, with 58.3% (active); and `CCOC(=O)c1nn(-c2cccc(C)c2)cc1C(=O)c1ccccc1`, with 17.5%.
As to `Cc1cccc(CS(=O)(=O)c2ncc(Cl)c(C(=O)Nc3ccc(F)cc3)n2)c1`, the inhibition is 56.5% (active).
Then `COc1ccc(NS(=O)(=O)c2cc(NC(=O)C3CCCCC3)ccc2N2CCOCC2)cc1`, with 10.3%; and `COc1ccc(Cl)cc1NS(=O)(=O)c1cccc(C(=O)NCC2CCCO2)c1` (stereo not drawn), with -3.9%; and `CCOC(=O)c1cc(-c2ccc(F)cc2)n(CC(=O)NCc2ccccn2)c1C`, with -7.6%.
Then `CC1c2nc3ccccc3n2C(CC(=O)NCCCN2CCOCC2)C(=O)N1Cc1ccccc1` (stereo not drawn), with -2.2%; and `O=C(NCc1ccco1)/C(=C/c1ccco1)NC(=O)c1ccccc1`, with -4.1%; and `O=[N+]([O-])c1cc(Br)c(O)c(/C=N/Nc2nc3ccccc3s2)c1`, with 52.5% (active).
Then `Cc1ccc(C)c(Cn2nnc3c(=O)[nH]c(C(=O)Nc4ccc(F)cc4)nc32)c1`, with 3.8%; and `CC1CCCCN1C(=O)CCS(=O)(=O)Cc1ccccc1` (stereo not drawn), with -4.6%.
Regarding `O=C(Nc1cccc([N+](=O)[O-])c1)N1CCc2ccccc2C1`, the inhibition is 52.5% (active).
To `COc1ccc(S(=O)(=O)N2CCOCC2)cc1NC(=O)COc1ccccc1` belongs 2.1%; to `Nc1ccc(N=Nc2ccccc2Cl)c(N)n1`, 12%; to `CCOc1cc(-c2nc3cc(C)ccn3c2NCC2CCCO2)ccc1O` (stereo not drawn), -4.4%.
Then `O=c1c2ccccc2cnn1Cc1n[nH]c(=S)n1-c1ccccc1F`, with -4.3%; and `COC(=O)CCC(=O)N1CCCC(CO)(Cc2ccccc2)C1` (stereo not drawn), with -5.2%.
To `Cc1noc(C)c1NC(=O)Nc1cccc2c1O[C@H](CN(C)C(=O)Nc1ccccc1)[C@@H](C)CN([C@H](C)CO)C2=O` belongs 55.4% (active); to `CCOC(=O)c1cnn2c(SC)ncnc12`, -6.9%.
As for `CC(c1ccco1)N(C(=O)COc1ccccc1[N+](=O)[O-])c1ccccn1` (stereo not drawn), the inhibition was 6.4%.
Then `CN(C)c1ccc(/C=C/C(=O)c2ccc(C(C)(C)C)cc2)cc1[N+](=O)[O-]`, with 74.2% (active); and `CCc1ccc(C(=O)CSc2nnc(C)c(=O)[nH]2)cc1`, with -4.7%; and `CCN(CC)c1ccc(S(=O)(=O)N2CCOCC2)cc1NC(=O)CSc1cccc[n+]1[O-]`, with -33.9%.
Then `CCCSc1ccc([C@H]2N[C@@](Cc3ccccc3)(C(=O)OC)[C@H]3C(=O)N(C)C(=O)[C@@H]23)cc1`, with 17.3%.
To `Cc1ccc(C)c(S(=O)(=O)Nc2cccc(-n3cnnn3)c2)c1` belongs 4.5%; to `O=C1c2ccccc2S(=O)(=O)c2cc(N3CCN(c4ccccn4)CC3)ccc21`, 12.8%.
For `COc1ccc(Nc2ncc(F)c(N3CCOCC3)n2)cc1`, the inhibition is -0.3%.
To `O=C(Nc1cccc(S(=O)(=O)Nc2ccc(Cl)cc2)c1)c1ccc2c(c1)OCCO2` belongs 54% (active).
Regarding `COc1ccc2nc(N3CCN(C(=O)c4ccc([N+](=O)[O-])o4)CC3)sc2c1`, the inhibition was 10.7%.
To `CC1CCN(S(=O)(=O)c2ccc(NC(=O)C3CC(=O)N(c4ccccc4)C3)cc2)CC1` (stereo not drawn) belongs 4.6%; to `COc1ccc(C(=O)NN2C(=O)C3C(c4ccccc4)C=CC(c4ccccc4)C3C2=O)cc1` (stereo not drawn), 33.6%; to `Cc1nn(Cc2ccc(F)cc2)c(C)c1NC(=O)c1noc2c1CCc1ccccc1-2`, 17.6%.
Then `Cc1cccc(-n2c(SCC(=O)Nc3cccc(S(=O)(=O)NC4=NCCCCC4)c3)nc3ccccc3c2=O)c1C`, with 71.3% (active).
To `Cc1sc2nc(SCCO)n(-c3ccccc3)c(=O)c2c1C` belongs -4.5%.
As to `CC(NC(=O)Nc1cccc([N+](=O)[O-])c1)c1ccc2c(c1)OCO2` (stereo not drawn), the inhibition is 83.4% (active).
As for `Cc1cccc(Nc2nc3c(S(=O)(=O)c4ccccc4)nnn3c3ccccc23)c1C`, the inhibition is -3.1%.
To `CC12C(=O)N(c3ccccc3)C(=O)C1C(c1ccccc1)N1CCCN12` (stereo not drawn) belongs -2.7%.
Then `COc1cccc(NC(=O)CN(C)C(=O)c2ccccc2CCc2ccccc2)c1`, with 23.2%; and `O=C(COC(=O)c1ccccc1Cl)NC1CCCCCCC1`, with 8.2%.
To `COc1ccc(-c2nc3cnccn3c2NC(C)(C)CC(C)(C)C)cc1O` belongs 55% (active); to `COc1cccc(-c2sc3ccc(OC)cc3c2-c2ccc(OCCN3CCCCC3)cc2)c1`, 15.5%.
Regarding `O=C(O)c1ccccc1N=N/C(=N/Nc1cc(S(=O)(=O)O)ccc1O)c1ccccc1`, the inhibition is 3.7%.
To `CCc1ccc(NC(=O)N2CCc3ccccc3C2)cc1` belongs 4.2%; to `Cc1ccc(NC(=O)c2nc[nH]c2C(=O)N[C@@H](CCCCNC(=O)OC(C)(C)C)C(=O)OC(C)(C)C)cc1`, 75.3% (active); to `COc1cc2c(=O)n(C)c3ccccc3c2cc1OC`, -3.2%.
Then `Cc1cccc(CSc2nc3c(c(=O)n2C)SCC3)c1`, with 12.5%; and `Cc1cccc([C@@H]2[C@@H]3C(=O)N(C)C(=O)[C@@H]3[C@@H]3C(=O)Nc4ccccc4C(=O)N23)c1`, with -6.8%.
To `CCC1NC(=O)c2cccnc2-n2c1nc1ccc(C)cc1c2=O` (stereo not drawn) belongs -5.4%; to `CCOC1=C2CN(S(=O)(=O)c3ccc(C)cc3)[C@H](c3cccs3)C[C@H]2[C@H]2C(=O)N(c3ccccc3)C(=O)[C@H]2C1`, 58% (active); to `CCN1CCN(C(=O)/C=C\C(=O)O)CC1`, -3%.
For `CC(C)(C)NC(=O)NC(=O)COC(=O)Cc1c(F)cccc1Cl`, the inhibition is 4.6%.
Then `Cc1ccc(C(=O)N/C(=C/C=C/c2ccccc2)C(=O)NCc2ccco2)cc1`, with 10.2%; and `CCN1C(=O)[C@H]2[C@@H](c3ccc(C)cc3)N3C(=O)N(c4cccc(Br)c4)C(=O)[C@@]3(CC)[C@H]2C1=O`, with -1.3%; and `C#CCN(C[C@@H]1[C@@H](OC(=O)NC2CC2)[C@@H](OC(=O)NC2CC2)Cn2c(=O)ccc(=O)n21)S(=O)(=O)c1ccc(C)cc1`, with -8%.
Then `CCN1CCCC1CNC(=O)c1ccc2c(c1)NC(=O)/C(=C\c1ccccc1F)S2` (stereo not drawn), with -6.6%; and `CC1(C)CC(=O)c2c(n(S(=O)(=O)c3ccccc3)c3ccc(NS(=O)(=O)c4ccccc4)cc23)C1`, with 79.6% (active); and `Cc1nc2c(OCc3cccc(Cl)c3)cccn2c1N(C)CC1CC1`, with 17.1%.
As to `CCCCNC(=O)CCn1c(=O)c2ccccc2n(Cc2cc(C)ccc2C)c1=O`, the inhibition is -13.3%.
Then `COc1cccc(N2C(=O)CN(Cc3ccccc3)C2=S)c1`, with -0.9%; and `COc1cc(C2C(C(=O)c3cccs3)=C(O)C(=O)N2CCN2CCOCC2)ccc1OCCC(C)C` (stereo not drawn), with 0.8%.
To `CC(C)CNC(=O)COC(=O)/C=C/c1ccco1` belongs -7.5%.

A word on the inhibition: it is the drop in the measured response relative to a control, in per cent.
